NCOA3 inh: inhibits human SRC3 coactivator | HEK293 GAL4-SRC3 luciferase reporter, luminescence | inhibition, % at 3.6 µM | AID 588352 | 360,000 tested, 0.17% active | Q9Y6Q9;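 active = inhibition above a per-campaign cutoff, the mean of all compounds plus 3 SD, cut at about 60% in these data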;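 also: 0% = DMSO-treated cells and 100% = gossypol-treated cells at 36 µM; higher means less SRC3-driven luciferase light from the GAL4 reporter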
NCOA2 inhibitor: human SRC2 (NCOA2) inhibition; Q15596; HEK293 GAL4-SRC2 luciferase reporter, luminescence; inhibition, % at 9 µM; 370,000 tested, 0.17% active; AID 651957;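 active = inhibition above the mean inhibition of all tested compounds plus 3 SD, set per campaign, cut at about 52% in these data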;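 also: 0% = DMSO treated cells and 100% = cells given Gossypol at 36 µM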
Target sequence (Q15596 whole entry, looked up, the tested form may be a part): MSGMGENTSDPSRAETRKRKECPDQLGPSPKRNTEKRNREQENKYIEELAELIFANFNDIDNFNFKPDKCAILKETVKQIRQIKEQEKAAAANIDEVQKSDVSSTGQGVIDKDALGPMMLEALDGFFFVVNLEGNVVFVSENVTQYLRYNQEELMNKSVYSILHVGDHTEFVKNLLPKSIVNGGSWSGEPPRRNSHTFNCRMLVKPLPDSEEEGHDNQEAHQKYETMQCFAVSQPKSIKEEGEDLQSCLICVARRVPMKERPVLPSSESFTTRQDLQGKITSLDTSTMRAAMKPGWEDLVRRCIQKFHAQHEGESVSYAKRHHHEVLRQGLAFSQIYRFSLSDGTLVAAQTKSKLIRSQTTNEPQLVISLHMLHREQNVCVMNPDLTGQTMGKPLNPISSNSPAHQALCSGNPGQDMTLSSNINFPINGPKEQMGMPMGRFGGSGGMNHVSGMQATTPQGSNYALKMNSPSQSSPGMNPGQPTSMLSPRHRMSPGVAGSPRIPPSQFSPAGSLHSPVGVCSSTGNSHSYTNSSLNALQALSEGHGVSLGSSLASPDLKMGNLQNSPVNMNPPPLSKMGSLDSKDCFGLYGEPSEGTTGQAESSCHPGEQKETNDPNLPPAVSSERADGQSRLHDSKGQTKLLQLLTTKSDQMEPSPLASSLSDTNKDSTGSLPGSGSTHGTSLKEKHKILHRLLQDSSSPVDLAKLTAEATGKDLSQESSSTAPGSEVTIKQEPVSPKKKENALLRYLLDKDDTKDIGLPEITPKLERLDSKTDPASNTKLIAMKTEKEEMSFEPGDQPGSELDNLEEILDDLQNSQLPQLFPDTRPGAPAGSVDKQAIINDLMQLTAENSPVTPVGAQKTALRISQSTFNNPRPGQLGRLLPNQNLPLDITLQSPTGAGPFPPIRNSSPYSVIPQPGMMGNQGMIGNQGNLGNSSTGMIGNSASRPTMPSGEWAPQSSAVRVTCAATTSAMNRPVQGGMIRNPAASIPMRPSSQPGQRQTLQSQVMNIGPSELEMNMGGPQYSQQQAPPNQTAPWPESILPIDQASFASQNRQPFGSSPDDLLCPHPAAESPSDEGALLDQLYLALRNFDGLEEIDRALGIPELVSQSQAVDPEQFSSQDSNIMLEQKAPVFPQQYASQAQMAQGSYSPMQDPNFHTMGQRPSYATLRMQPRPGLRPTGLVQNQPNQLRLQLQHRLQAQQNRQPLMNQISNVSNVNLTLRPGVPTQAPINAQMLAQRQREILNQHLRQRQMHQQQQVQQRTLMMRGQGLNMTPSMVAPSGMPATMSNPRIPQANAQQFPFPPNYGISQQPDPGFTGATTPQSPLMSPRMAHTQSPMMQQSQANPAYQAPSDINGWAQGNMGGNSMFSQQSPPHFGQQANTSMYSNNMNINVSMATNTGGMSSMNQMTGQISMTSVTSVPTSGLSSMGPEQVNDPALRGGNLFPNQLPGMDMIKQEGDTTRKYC
LRH-1 inv ag: inverse agonists of human LRH-1 (NR5A2) | O00482 | HEK293T StAR-luciferase reporter, LRH-1 transfected, 24 h | inhibition, % at 3.6 µM | 360,000 tested, 0.13% active | AID 602396;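 active = inhibition above the mean inhibition of all tested compounds plus 3 SD, cut at about 73% in these data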;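 also: 0% = DMSO wells and 100% = reporter-only cells lacking LRH-1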
EBV LMP1 NFkB: Epstein-Barr LMP1 NF-kappaB reporter inhibition; LMP1-induced NF-kappaB luciferase reporter cells, luminescence; inhibition, % at 12.5 µM; 350,000 tested, 0.69% active; AID 504558; in the data active = inhibition above about 41%; inconclusive = no clear call, values can overlap the other calls;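 also: 0% = neutral control wells and 100% = reference inhibitor control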
Shn3 inh set2: inhibitors of Schnurri-3 3'UTR reporter in osteoblasts; Clone20 osteoblast Shn3 3'UTR firefly luciferase, 24 h; inhibition, % at 12.5 µM; 360,000 tested, 0.52% active; AID 588674;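 active = mean inhibition of at least 75% with every replicate also reaching 75%; inconclusive = mean inhibition at least 75% but some replicate below; inactive = mean inhibition below 75%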;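 also: 0% = median of neutral control wells and 100% = pilot-screen positive control compound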
SRC1 inh: inhibits human SRC1 coactivator. Q15788. HEK293 GAL4-SRC1 luciferase reporter, luminescence. inhibition, % at 3.6 µM. 360,000 tested, 0.12% active;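 active = inhibition above the campaign mean plus 3 SD, with each screening campaign given its own cutoff, cut at about 60% in these data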;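 also: 0% = DMSO treated cells and 100% = gossypol at 36 µM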
Active calls of the source: *; ? = inconclusive; · = no result given; ! = not active in a repeat. In the library only some 1.2% were active in any assay of this set; here they are far more common.

SMILES | NCOA3 inh | NCOA2 inhibitor | LRH-1 inv ag | EBV LMP1 NFkB | Shn3 inh set2 | SRC1 inh
CCOC(=O)CCSc1nc(C)cc(C(F)(F)F)c1C#N | 3 | -2 | 4 | 5 | -5 | 5
O=C(CNc1ccc(F)cc1)N/N=C/c1c(O)ccc2ccccc12 | 11 | 9 | -21 | 37 | 92* | 9
CNc1ccc2ncc(-c3cccc(C(=O)N(C)C)c3)n2n1 | 58 | 56* | 14 | · | 13 | 69*
O=C(Nc1ccc(Cl)cc1)/C(=C/c1cccc(O)c1)c1nc2ccccc2s1 | 27 | 55* | 53 | -3 | 93* | 6
CC(C)CC(=O)c1c(O)cc(O)c2c1OC1=C(C(=O)C(C)(C)C(=O)C1(C)C)C2CC(C)C (stereo unspecified) | · | 12 | · | · | · | ·
CCCC[C@@H]1C(=O)N2N=Cc3cscc3[C@H]2N2N=Cc3cscc3[C@@H]12 | · | 14 | · | · | · | ·
Cc1ccc(C(=O)Sc2cccccc2=O)cc1 | 75* | 94* | 61 | -19 | 96* | 1
O=C(COc1ccccc1-c1ccccc1)N/N=C/c1cccc2ccccc12 | -10 | 3 | 13 | 7 | 12 | 0
CCOC(=O)C1=C(C(=O)OCC)C2N(Cc3ccc(Br)cc3)c3ccccc3[C@@]23C[C@@H](C(=O)OC)N(S(=O)(=O)c2ccc(Br)cc2)C3=N1 (stereo partly specified) | · | -9 | · | · | · | ·
COc1cc(NC(=O)CSc2ncnc3c2cnn3Cc2ccccc2)cc(OC)c1 | -1 | 30 | -4 | 7 | 12 | -9
COCCCN1C(=O)[C@H](CC(=O)N2CCCCC2)[C@]2(C(=O)OC)CCCCC=C12 | · | -8 | · | · | · | ·
Cc1ccc(C(=O)OCn2ncc(Cl)c(Cl)c2=O)cc1 | -107 | -34 | -17 | 89* | 91* | -183
C/C(=N\NC(=O)c1cccc2ccccc12)c1ccccn1 | -3 | -28 | 6 | 34 | 90* | -26
Clc1ccc(-n2nnnc2Sc2ncnc3sccc23)cc1 | 24 | 4 | 3 | 51* | 56 | -1
O=c1c2ccccc2[nH]n1[C@@H](Cc1ccccc1)Cn1cc(-c2ccc(-c3ccccc3)cc2)nn1 | · | -23 | · | · | · | ·
COC(=O)[C@]12CCCCC=C1N(Cc1ccc(OC)cc1)C(=O)[C@@H]2CC(=O)NCC12CC3CC(CC(C3)C1)C2 | · | 17 | · | · | · | ·
COc1ccc(/C=C(/C(=O)c2cccs2)N2C=CC=CC2=C(C#N)C#N)cc1 | -23 | -48 | -28 | 0 | 67 | -29
COc1ccc(-c2cc(-c3nc4ccccn4c3NCc3ccccc3)ccc2OC)cc1 | 64* | 91* | 91* | 15 | 97* | 15
COc1ccccc1N=Nc1ccc(O)c2ncccc12 | -29 | -25 | -20 | 32 | 25 | -40
C/C(=N\NS(=O)(=O)c1ccc([N+](=O)[O-])cc1)c1cccs1 | 7 | 11 | -2 | 58* | 6 | 14
CN=C1c2cc3cc(OC)ccc3n2CCN1Cc1ccccc1 | 4 | -24 | 17 | 16 | 90* | -2
O=C(c1nnsc1S(=O)(=O)c1ccc(Cl)cc1)N1CCOCC1 | 8 | -44 | -42 | 39 | 95* | -4
COC(=O)[C@]1(Cc2ccccc2)NC=C(C(=O)c2ccccc2)[C@@H]1c1cccs1 | · | 4 | · | · | · | ·
O=Cc1ccc(-c2cccs2)s1 | -19 | 8 | 20 | 76* | -6 | -11
CN(C)CC1CC/C(=C\c2ccc(O)cc2)C1=O (stereo unspecified) | -29 | -29 | 16 | -36 | 90* | -14
SMILES | NCOA3 inh | NCOA2 inhibitor | LRH-1 inv ag | EBV LMP1 NFkB | Shn3 inh set2 | SRC1 inh
CCOC(=O)COc1ccc(S(=O)(=O)NCc2ccncc2)cc1 | -4 | -6 | 15 | 18 | 72 | 0
Cc1cc2c(=Cc3ccc(N(C)C)cc3)c3ccccc3n2[n+]1C | 62 | -41 | 76* | 24 | 78 | 53
O=C(Nc1nc(-c2ccccc2)cs1)c1ccc(N2CCOCC2)c([N+](=O)[O-])c1 | 76* | · | 70 | 26 | 82 | 64*
CC(=O)c1c(C)[nH]c(C(=O)Nc2cc(C)cc(C)c2)c1C | 6 | · | -21 | 2 | 0 | 0
Cc1ccccc1NC(=O)CSc1nc2ccccc2c(=O)n1C | 10 | 12 | 17 | 5 | 87* | 17
COC(=O)c1c(NC(=O)CCCC(=O)O)sc(C)c1C | -3 | 24 | -1 | 1 | 9 | 15

Screening data as filed in PubChem BioAssay.
